The nature of assay [1]: NCI Yeast Anticancer Drug Screen. Data for the rad50 strain (AID 155).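 Further: 0% = growth of vehicle-only cultures of the same strain.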 Particulars: S. cerevisiae rad50 strain growth inhibition, stronger effect = higher value. Summed up:
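Relative growth inhibition (compound vs vehicle) was measured in yeast with a defined repair-gene alteration.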

The nature of assay [2]: NCI Yeast Anticancer Drug Screen. Data for the mec2-1 strain (AID 157). As to conditions: S. cerevisiae mec2-1 strain, stronger effect = higher value. An outline of the steps: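 Mutant yeast (mec2-1) grown with compound; growth inhibition relative to vehicle control reported.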
The nature of assay [3]: NCI Yeast Anticancer Drug Screen. Data for the sgs1 mgt1 strain (AID 161).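 Further: 0% = growth of cultures given vehicle only.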 Particulars: S. cerevisiae sgs1 mgt1 strain, stronger effect = higher value. Summed up: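 Growth of a repair-deficient yeast mutant was monitored after compound treatment and expressed as inhibition relative to vehicle-treated cultures.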
Assay [4] can be described thus: NCI Yeast Anticancer Drug Screen. Data for the cln2 rad14 strain (AID 165).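 Further: 0% = growth equal to vehicle treated cultures.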 As to conditions: S. cerevisiae cln2 rad14 strain, stronger effect = higher value. An outline of the steps: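 Readout is yeast growth inhibition versus vehicle-treated controls, using a strain with cln2 and rad14 alterations exposed to compound.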
A short description of assay [5]: NCI Yeast Anticancer Drug Screen. Data for the bub3 strain (AID 167). As to conditions: S. cerevisiae bub3 mutant strain, stronger effect = higher value. An outline of the steps:
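Screening used yeast with an engineered genetic alteration affecting cell cycle control. Compound-exposed cultures were compared with vehicle cultures, and reduced growth was taken as inhibition.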

The nature of assay [6]: NCI Yeast Anticancer Drug Screen. Data for the mlh1 rad18 strain (AID 175). As to conditions: S. cerevisiae mlh1 rad18 strain growth inhibition, stronger effect = higher value. An outline of the steps: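 Genetically defined yeast (DNA repair-deficient) exposed to compounds; growth inhibition determined relative to vehicle.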
Setting [7] is: at 5.0 µM (retest, dose inferred, filed as 0.5).
The mark [8] stands for this setting: at 50.0 µM (retest, dose inferred, filed as 5.0).

Values joined by “and” are separate entries in the source; they are usually repeats but may differ in a detail not shown here. Identical values can stand only once. The panel holds about 79,000 compounds, 15% with a hit somewhere; the sample as a whole holds those more often. More than one record can exist for a structure, and the calls need not agree. Active and inactive are the calls of the source. No stated cut-off is given here; in the data, active means growth inhibition above about 70%; inactive means the rest.

As for `Fc1ccc2nc3ccccc3nc2c1`, the growth inhibition in assay [1] (setting [7]) was 3% (inactive); in assay [1] (setting [8]), 40% (inactive); in assay [1] (at 50.0 µM), 77.5% (active); in assay [2] (setting [7]), 5% (inactive); in assay [2] (setting [8]) it was 27% (inactive); in assay [2] (at 50.0 µM), 49.2% (inactive). For the same molecule, the growth inhibition is 0% (inactive) in assay [3] (setting [7]); 10% (inactive) in assay [3] (setting [8]); 22.6% (inactive) in assay [3] (at 50.0 µM); -6% (inactive) in assay [4] (setting [7]); 10% (inactive) in assay [4] (setting [8]); 29.5% (inactive) in assay [4] (at 50.0 µM). Besides, the growth inhibition in assay [5] (setting [7]) was 5% (inactive); in assay [5] (setting [8]), 24% (inactive); in assay [5] (at 50.0 µM), 42.5% (inactive); in assay [6] (setting [7]) it was 2% (inactive); in assay [6] (setting [8]) it was 27% (inactive); in assay [6] (at 50.0 µM), 76.3% (active).

Take `O=c1c(O)cccc2cc(O)c(O)c(O)c12`: the growth inhibition was 9% (inactive) and 29% (inactive) in assay [1] (setting [7]); 90% (active) and 98% (active) in assay [1] (setting [8]); 89.2% (active) and 90.3% (active) in assay [1] (at 50.0 µM); -22% (inactive) and 25% (inactive) in assay [2] (setting [7]); 94% (active) and 98% (active) in assay [2] (setting [8]); 91.4% (active) and 91.2% (active) in assay [2] (at 50.0 µM). Moreover, the growth inhibition was -4% (inactive) and 36% (inactive) in assay [3] (setting [7]); 92% (active) and 98% (active) in assay [3] (setting [8]); 89.7% (active) and 91.3% (active) in assay [3] (at 50.0 µM); 12% (inactive) and 6% (inactive) in assay [4] (setting [7]); 91% (active) and 97% (active) in assay [4] (setting [8]); 85.5% (active) and 87.5% (active) in assay [4] (at 50.0 µM). The growth inhibition in assay [5] (setting [7]) was 5% (inactive) and 29% (inactive); in assay [5] (setting [8]), 94% (active) and 97% (active); in assay [5] (at 50.0 µM) it was 87% (active) and 90.2% (active); in assay [6] (setting [7]), -4% (inactive) and 48% (inactive); in assay [6] (setting [8]), 93% (active) and 97% (active); in assay [6] (at 50.0 µM), 87.2% (active) and 91.1% (active).

On to `O=C(CC1(O)C(=O)Nc2ccccc21)c1ccc(Cl)c(Cl)c1` (centres undefined), for which the growth inhibition was -5% (inactive) in assay [1] (setting [7]); 26% (inactive) in assay [1] (setting [8]); 84% (active) in assay [1] (at 50.0 µM); -4% (inactive) in assay [2] (setting [7]); 29% (inactive) in assay [2] (setting [8]); 39% (inactive) in assay [2] (at 50.0 µM). Moreover, the growth inhibition is 1% (inactive) in assay [3] (setting [7]); 41% (inactive) in assay [3] (setting [8]); 73.4% (active) in assay [3] (at 50.0 µM); -5% (inactive) in assay [4] (setting [7]); -12% (inactive) in assay [4] (setting [8]); 72% (active) in assay [4] (at 50.0 µM). The growth inhibition is -4% (inactive) in assay [5] (setting [7]); 31% (inactive) in assay [5] (setting [8]); 77.2% (active) in assay [5] (at 50.0 µM); -4% (inactive) in assay [6] (setting [7]); 31% (inactive) in assay [6] (setting [8]); 88.3% (active) in assay [6] (at 50.0 µM).

For `C=CC(=O)O`, the growth inhibition is -2% (inactive) in assay [1] (setting [7]); -1% (inactive) in assay [1] (setting [8]); 9.85% (inactive) and 32.4% (inactive) in assay [1] (at 50.0 µM); -1% (inactive) in assay [2] (setting [7]); 0% (inactive) in assay [2] (setting [8]); 21.9% (inactive) and -20.6% (inactive) in assay [2] (at 50.0 µM). For the same molecule, the growth inhibition in assay [3] (setting [7]) was -1% (inactive); in assay [3] (setting [8]), 2% (inactive); in assay [3] (at 50.0 µM), -3.35% (inactive) and 18.4% (inactive); in assay [4] (setting [7]) it was 0% (inactive); in assay [4] (setting [8]), 1% (inactive); in assay [4] (at 50.0 µM), 20.8% (inactive) and 9.55% (inactive). The growth inhibition is 1% (inactive) in assay [5] (setting [7]); 3% (inactive) in assay [5] (setting [8]); 47% (inactive) and 30.1% (inactive) in assay [5] (at 50.0 µM); 1% (inactive) in assay [6] (setting [7]); -1% (inactive) in assay [6] (setting [8]); 47.5% (inactive) and 39% (inactive) in assay [6] (at 50.0 µM).

With `C=C[C@]1(C)C=C2C(O)CC3C(C)(C)CCC[C@]3(CO)C2CC1` (some centres undefined), the growth inhibition in assay [1] (setting [7]) was 8% (inactive); in assay [1] (setting [8]) it was 99% (active); in assay [1] (at 50.0 µM), 99.2% (active); in assay [2] (setting [7]), 13% (inactive); in assay [2] (setting [8]) it was 100% (active); in assay [2] (at 50.0 µM), 99.6% (active). Also, the growth inhibition in assay [3] (setting [7]) was 17% (inactive); in assay [3] (setting [8]), 97% (active); in assay [3] (at 50.0 µM) it was 99.5% (active); in assay [4] (setting [7]) it was 13% (inactive); in assay [4] (setting [8]), 99% (active); in assay [4] (at 50.0 µM), 99.3% (active). Further, the growth inhibition in assay [5] (setting [7]) was 4% (inactive); in assay [5] (setting [8]), 99% (active); in assay [5] (at 50.0 µM) it was 99.5% (active); in assay [6] (setting [7]), 26% (inactive); in assay [6] (setting [8]), 99% (active); in assay [6] (at 50.0 µM), 99.2% (active).

For the molecule `NC(=O)SCC(=O)NNc1ccccc1`, the growth inhibition in assay [1] (setting [7]) is 16% (inactive); in assay [1] (setting [8]) it was 54% (inactive); in assay [1] (at 50.0 µM) it was 48.1% (inactive) and 88.1% (active); in assay [2] (setting [7]) it was 1% (inactive); in assay [2] (setting [8]) it was 40% (inactive); in assay [2] (at 50.0 µM), 13.3% (inactive) and 39.9% (inactive). Moreover, the growth inhibition in assay [3] (setting [7]) was 5% (inactive); in assay [3] (setting [8]), 41% (inactive); in assay [3] (at 50.0 µM), 87.8% (active); in assay [4] (setting [7]), 11% (inactive); in assay [4] (setting [8]), 60% (inactive); in assay [4] (at 50.0 µM) it was 82.2% (active). Moreover, the growth inhibition in assay [5] (setting [7]) is 13% (inactive); in assay [5] (setting [8]), 88% (active); in assay [5] (at 50.0 µM) it was 86% (active); in assay [6] (setting [7]), 14% (inactive); in assay [6] (setting [8]), 81% (active); in assay [6] (at 50.0 µM), 51.5% (inactive) and 88.9% (active).

As to `O=C(/C=C/c1ccc(Cl)cc1)NC1C=Nc2ccc([N+](=O)[O-])cc2NC1=O` (centres undefined), the growth inhibition in assay [1] (setting [7]) is 32% (inactive); in assay [1] (setting [8]) it was 94% (active); in assay [1] (at 50.0 µM), 95.8% (active); in assay [2] (setting [7]), -27% (inactive); in assay [2] (setting [8]), 93% (active); in assay [2] (at 50.0 µM) it was 96.5% (active). The growth inhibition in assay [3] (setting [7]) was 29% (inactive); in assay [3] (setting [8]), 93% (active); in assay [3] (at 50.0 µM), 96.6% (active); in assay [4] (setting [7]) it was 13% (inactive); in assay [4] (setting [8]) it was 93% (active); in assay [4] (at 50.0 µM), 92.5% (active). Further, the growth inhibition was 0% (inactive) in assay [5] (setting [7]); 92% (active) in assay [5] (setting [8]); 92.3% (active) in assay [5] (at 50.0 µM); 13% (inactive) in assay [6] (setting [7]); 88% (active) in assay [6] (setting [8]); 97.2% (active) in assay [6] (at 50.0 µM).

On to `C=CCc1c2c(ccc(=O)c1O)-c1c(cc(OC)c(OC)c1OC)CCC2NC(C)=O` (centres undefined), for which the growth inhibition in assay [1] (setting [7]) is -3% (inactive); in assay [1] (setting [8]), 94% (active); in assay [1] (at 50.0 µM), 70.3% (active); in assay [2] (setting [7]), 4% (inactive); in assay [2] (setting [8]) it was 98% (active); in assay [2] (at 50.0 µM), 60.5% (inactive). In addition, the growth inhibition in assay [3] (setting [7]) was -20% (inactive); in assay [3] (setting [8]), 70% (active); in assay [3] (at 50.0 µM) it was 64.6% (inactive); in assay [4] (setting [7]) it was -12% (inactive); in assay [4] (setting [8]), 93% (active); in assay [4] (at 50.0 µM), 72% (active). The growth inhibition is -13% (inactive) in assay [5] (setting [7]); 97% (active) in assay [5] (setting [8]); 53.3% (inactive) in assay [5] (at 50.0 µM); 8% (inactive) in assay [6] (setting [7]); 97% (active) in assay [6] (setting [8]); 67% (inactive) in assay [6] (at 50.0 µM).

The record behind these values is PubChem BioAssay (NCI).
